Data on eight compounds can be found in PubChem BioAssay (NCATS).

In assay [1] the target is Ubiquitin carboxyl-terminal hydrolase 1 (Homo sapiens) (UniProt O94782). Put plainly: Inhibitors of USP1/UAF1: Pilot qHTS (AID 504865; active = well fitted inhibition curve with a large enough effect;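 also: rhodamine fluorescence freed from ubiquitin-rhodamine substrate followed over time; top concentration of the series differs between compounds; % is scaled to controls: 0 for no effect and ±100 for the full control effect; nearly all actives have a fitted effect of over 35% in size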). Put shortly: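 USP1/UAF1 complex (1nM) preincubated with compound 15 min at room temperature, then Ub-Rho substrate (150nM final) added. Fluorescence read kinetically at 480/540 nm, 6 reads every 60 seconds. Buffer: 50mM HEPES pH 7.8, 0.5mM EDTA, 0.1 mg/ml BSA, 1mM TCEP, 0.01% Tween-20.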

In assay [2] the target is Glucocorticoid receptor (Homo sapiens) (UniProt P04150). Put plainly: qHTS assay for small molecule agonists of glucocorticoid receptor signaling (AID 588532; active = well fitted curve in the direction sought with a large enough effect in the signal ratio, with a control signal flat; the % refers to the signal ratio;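 also: 100% = dexamethasone at 0.1 µM and 0% = DMSO only wells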). As to conditions: HeLa MMTV-bla, beta-lactamase ratio, agonist, 18 h; stronger effect = higher value; percent of dexamethasone control, DMSO zero. Put shortly: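 Quantitative HTS using CellSensor MMTV-bla HeLa cells in charcoal/dextran-treated serum; compounds tested up to 92 uM. After 18 h at 37 C, CCF4 dye reported reporter induction.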
Sequence of Glucocorticoid receptor (Homo sapiens) (P04150 whole entry, looked up): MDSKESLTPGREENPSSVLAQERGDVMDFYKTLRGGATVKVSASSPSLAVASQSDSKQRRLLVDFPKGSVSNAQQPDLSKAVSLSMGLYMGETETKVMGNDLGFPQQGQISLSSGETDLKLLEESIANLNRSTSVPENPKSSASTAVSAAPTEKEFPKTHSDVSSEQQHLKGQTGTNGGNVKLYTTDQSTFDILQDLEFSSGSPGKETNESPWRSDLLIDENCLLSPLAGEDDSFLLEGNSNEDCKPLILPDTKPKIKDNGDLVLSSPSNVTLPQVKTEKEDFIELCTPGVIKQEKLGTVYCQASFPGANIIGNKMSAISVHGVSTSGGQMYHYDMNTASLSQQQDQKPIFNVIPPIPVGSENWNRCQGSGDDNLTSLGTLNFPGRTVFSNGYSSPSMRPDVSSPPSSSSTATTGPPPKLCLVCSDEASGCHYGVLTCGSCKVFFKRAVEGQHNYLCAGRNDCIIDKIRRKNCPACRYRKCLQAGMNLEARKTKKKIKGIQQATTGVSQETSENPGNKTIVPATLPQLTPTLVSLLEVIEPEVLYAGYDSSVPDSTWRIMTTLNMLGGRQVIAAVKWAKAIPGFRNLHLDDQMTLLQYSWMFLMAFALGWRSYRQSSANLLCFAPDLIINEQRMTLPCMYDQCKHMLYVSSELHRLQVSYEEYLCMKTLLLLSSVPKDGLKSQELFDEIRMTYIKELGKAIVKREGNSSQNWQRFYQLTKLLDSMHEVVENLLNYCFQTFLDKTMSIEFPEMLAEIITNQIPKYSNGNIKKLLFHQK
For orientation: Quantitative high-throughput screening tests each substance at several concentrations.

The nature of assay [3]: qHTS assay for small molecule antagonists of peroxisome proliferator-activated receptor delta signaling (AID 588535; active = well fitted inhibition curve with a large enough effect in the signal ratio, with a control signal flat, not every such curve was filed as active; the % refers to the signal ratio;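 as to max response: cells co-treated with a PPAR-delta agonist as stimulator during compound exposure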). The following applies: HEK293T PPARd-UAS-bla, beta-lactamase FRET ratio, 18 h; 460 nm channel. Put shortly:
(§1)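 Antagonist-mode qHTS using GeneBLAzer PPAR-delta-UAS-bla HEK293T cells; compound exposure 18 hrs at 37 C over a titration. Ratiometric CCF4 fluorescence at 460/530 nm; concentration-response points fitted to the Hill equation.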

Assay [4] has as its target Peroxisome proliferator-activated receptor delta (Homo sapiens) (UniProt Q03181). The description is as above. Put shortly:
as §1

Assay [5] deals with Peroxisome proliferator-activated receptor gamma (Homo sapiens) (UniProt P37231). Put plainly: qHTS assay for small molecule agonists of peroxisome proliferator-activated receptor gamma signaling (AID 588536; active = well fitted curve in the direction sought with a large enough effect in the signal ratio, with a control signal flat, not every such curve was filed as active; the % refers to the signal ratio;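 also: 0% = DMSO basal wells and 100% = rosiglitazone at 2 µM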). Put shortly: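 Compound treatment: 16 h, 37 C, HEK293 GeneBLAzer cells. Detection: CCF4, 2 h RT. Values: Hill-fit EC50, efficacy as % of 2 uM rosiglitazone.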
Sequence of Peroxisome proliferator-activated receptor gamma (Homo sapiens) (P37231 whole entry, looked up): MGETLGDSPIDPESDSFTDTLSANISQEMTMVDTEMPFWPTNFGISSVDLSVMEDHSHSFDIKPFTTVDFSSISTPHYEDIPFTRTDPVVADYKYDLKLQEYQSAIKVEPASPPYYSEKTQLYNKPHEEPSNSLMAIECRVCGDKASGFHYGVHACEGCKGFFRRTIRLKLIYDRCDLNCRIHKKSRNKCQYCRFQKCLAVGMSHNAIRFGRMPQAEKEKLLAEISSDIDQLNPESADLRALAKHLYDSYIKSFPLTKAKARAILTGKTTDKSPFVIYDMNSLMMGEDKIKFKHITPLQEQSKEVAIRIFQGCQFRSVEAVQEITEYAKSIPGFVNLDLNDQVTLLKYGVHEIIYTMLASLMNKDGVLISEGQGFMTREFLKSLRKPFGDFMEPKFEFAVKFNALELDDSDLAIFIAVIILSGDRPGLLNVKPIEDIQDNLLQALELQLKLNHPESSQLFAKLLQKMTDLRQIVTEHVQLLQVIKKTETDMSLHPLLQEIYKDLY
Assay [6] has as its target Vitamin D3 receptor (Homo sapiens) (UniProt P11473). Put plainly: qHTS assay for small molecule antagonists of vitamin D receptor signaling (AID 588541).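 Also: receptor activated by calcitriol during compound treatment; series mostly up to about 77 µM; % is scaled to controls: 0 for no effect and ±100 for the full control effect.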 Put shortly: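 Antagonist-mode beta-lactamase reporter assay: HEK293T VDR-UAS-bla cells were exposed to titrated compound alongside 1-alpha,25-dihydroxyvitamin D3 at 3 nM final for 16 h. Values were normalized to the 50 nM agonist control and DMSO basal, with IC50 and efficacy from Hill equation fits.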

Assay [7] shares this target. Put plainly: qHTS assay for small molecule agonists of vitamin D receptor signaling (AID 588543).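 Also: 0% = DMSO basal and 100% = reference agonist control.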 The method, boiled down: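 GeneBLAzer VDR-UAS-bla HEK293T cells in 2% charcoal-stripped FBS medium were dosed with compound titrations for 16 h at 37 °C; CCF4 β-lactamase readout (405 nm ex, 460/530 nm em). EC50 and efficacy from Hill fits, normalized to 50 nM calcitriol (100%) and DMSO (0%).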

Assay [8] is described as follows: qHTS assay for small molecule agonists of retinoid X receptor alpha signaling (AID 588544).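 As to activation: 0% = DMSO basal wells and 100% = reference agonist.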 The following applies: HEK293T RXRa-UAS-bla, beta-lactamase reporter, 18 h; 530 nm emission.
The target of assay [9] is Retinoic acid receptor RXR-alpha (Homo sapiens) (UniProt P19793). The description is as above.
For assay [10], the target named is Thyroid hormone receptor beta (Homo sapiens) (UniProt P10828). Put plainly: qHTS assay for small molecule agonists of thyroid hormone receptor beta signaling (AID 588545).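 Also: 0% = DMSO only and 100% = 10 nM T3.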 Put shortly:
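Compounds were tested as agonists in TR-UAS-bla-GripTite HEK 293 cells. After 18 hrs at 37 C, CCF4 substrate was added and fluorescence read after 2 hrs at room temperature.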

A short description of assay [11]: qHTS assay for small molecule antagonists of retinoid X receptor alpha signaling (AID 588546; active = well fitted inhibition curve with a large enough effect in the signal ratio, with a control signal flat, not every such curve was filed as active; the % refers to the signal ratio;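 also: cells stimulated with 9-cis-retinoic acid as agonist; % is scaled to controls: 0 for no effect and ±100 for the full control effect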). As to conditions: HEK293T RXRa-UAS-bla, beta-lactamase ratio, antagonist mode; measured here: W530 green channel, cytotoxicity proxy. The method, boiled down: (§2)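 Beta-lactamase reporter inhibition, read as CCF4 fluorescence ratio (ex 405, em 460/530 nm) after 2 h at RT. HEK293T UAS-bla cells, 2500/well, were stimulated with 9-cis-RA at 500 or 100 nM final alongside test compound for 18 h at 37 C.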

For assay [12], the target named is Retinoic acid receptor RXR-alpha (Homo sapiens) (UniProt P19793). The description is as above. As to conditions: HEK293T RXRa-UAS-bla, beta-lactamase ratio, antagonist mode. Put shortly: as §2
For assay [13], the target named is Estrogen receptor (Homo sapiens) (UniProt P03372). Put plainly: qHTS assay for small molecule antagonists of estrogen receptor alpha signaling (AID 588513; active = well fitted curve in the direction sought with a large enough effect in the signal ratio, with a control signal flat, not every such curve was filed as active; the % refers to the signal ratio; also: % is scaled to controls: 0 for no effect and ±100 for the full control effect). Put shortly: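 ER-alpha-UAS-bla GripTite HEK 293 cells in medium with 2% charcoal/dextran-treated FBS were preincubated 4 h at 37 C, dosed with compound (1:2 titration), stimulated with 0.5nM 17-beta-estradiol for 18 h, then read by CCF4 beta-lactamase fluorescence.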
Sequence of Estrogen receptor (Homo sapiens) (P03372 whole entry, looked up): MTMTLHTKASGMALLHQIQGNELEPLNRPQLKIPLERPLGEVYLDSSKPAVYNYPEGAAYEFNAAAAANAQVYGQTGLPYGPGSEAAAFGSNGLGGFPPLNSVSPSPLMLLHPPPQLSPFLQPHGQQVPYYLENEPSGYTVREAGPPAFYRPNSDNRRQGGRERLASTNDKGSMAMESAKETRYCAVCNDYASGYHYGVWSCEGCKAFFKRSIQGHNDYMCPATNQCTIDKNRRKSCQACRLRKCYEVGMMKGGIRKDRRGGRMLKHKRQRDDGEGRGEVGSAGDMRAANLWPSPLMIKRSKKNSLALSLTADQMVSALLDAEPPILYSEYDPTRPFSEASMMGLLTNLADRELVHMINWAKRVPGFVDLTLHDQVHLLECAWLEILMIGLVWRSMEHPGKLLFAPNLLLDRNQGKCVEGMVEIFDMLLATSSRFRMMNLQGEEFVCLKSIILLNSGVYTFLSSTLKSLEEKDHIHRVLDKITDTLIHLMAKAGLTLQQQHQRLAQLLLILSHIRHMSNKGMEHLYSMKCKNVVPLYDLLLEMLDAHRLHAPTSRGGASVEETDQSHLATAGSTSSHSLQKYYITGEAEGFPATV

The target of assay [14] is Bile acid receptor (Homo sapiens) (UniProt Q96RI1). Put plainly: qHTS assay for small molecule antagonists of farnesoid X receptor signaling (AID 588526). Also: % is scaled to controls: 0 for no effect and ±100 for the full control effect. The method, boiled down: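 Beta-lactamase reporter antagonist mode: HEK293T FXR-UAS-bla cells, titrated compound, CDCA stimulation, 16 h 37 C, CCF4 dye 2 h RT. Data normalized to CDCA 50 uM and DMSO; Hill-fit IC50.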
Sequence of Bile acid receptor (Homo sapiens) (Q96RI1 whole entry, looked up): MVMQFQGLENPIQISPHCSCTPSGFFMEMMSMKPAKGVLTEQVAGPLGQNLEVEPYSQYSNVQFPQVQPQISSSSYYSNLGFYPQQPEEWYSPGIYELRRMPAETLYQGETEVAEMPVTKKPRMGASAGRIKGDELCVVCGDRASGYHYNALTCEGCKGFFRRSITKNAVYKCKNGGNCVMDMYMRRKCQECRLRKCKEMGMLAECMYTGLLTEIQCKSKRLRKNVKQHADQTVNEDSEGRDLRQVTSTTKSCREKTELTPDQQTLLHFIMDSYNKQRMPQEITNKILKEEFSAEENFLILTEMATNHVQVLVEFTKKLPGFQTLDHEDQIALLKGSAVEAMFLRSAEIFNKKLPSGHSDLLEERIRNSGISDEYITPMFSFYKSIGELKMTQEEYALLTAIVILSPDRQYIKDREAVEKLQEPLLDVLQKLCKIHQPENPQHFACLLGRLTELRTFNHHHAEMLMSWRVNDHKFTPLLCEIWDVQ

Assay [15] addresses Glucocorticoid receptor (Homo sapiens) (UniProt P04150). Put plainly: qHTS assay for small molecule antagonists of glucocorticoid receptor signaling (AID 588533; active = well fitted inhibition curve with a large enough effect in the signal ratio, with a control signal flat, not every such curve was filed as active; the % refers to the signal ratio). Put shortly: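 Antagonist-mode qHTS: compound titrations added to GRE-bla HeLa cells, then dexamethasone 2 nM final; 18 h, 37 C. CCF4 FRET fluorescence normalized to dexamethasone and DMSO; IC50 from Hill fit.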
Assay [16] deals with Androgen receptor (Homo sapiens) (UniProt P10275). Put plainly: qHTS assay for small molecule agonists of androgen receptor signaling (AID 588515; active = well fitted curve in the direction sought with a large enough effect in the signal ratio, with a control signal flat; the % refers to the signal ratio; also: % is scaled to controls: 0 for no effect and ±100 for the full control effect). As to conditions: AR-UAS-bla HEK293, beta-lactamase ratio, agonist 16 h; stronger effect = higher value. Put shortly: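 Stimulation of an AR-responsive β-lactamase reporter in GripTite HEK293 cells was measured after 16 h compound exposure at 37 °C, via CCF4 fluorescence after 2 h RT. EC50 from Hill fits, normalized to R1881 at 30 nM.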
Sequence of Androgen receptor (Homo sapiens) (P10275 whole entry, looked up): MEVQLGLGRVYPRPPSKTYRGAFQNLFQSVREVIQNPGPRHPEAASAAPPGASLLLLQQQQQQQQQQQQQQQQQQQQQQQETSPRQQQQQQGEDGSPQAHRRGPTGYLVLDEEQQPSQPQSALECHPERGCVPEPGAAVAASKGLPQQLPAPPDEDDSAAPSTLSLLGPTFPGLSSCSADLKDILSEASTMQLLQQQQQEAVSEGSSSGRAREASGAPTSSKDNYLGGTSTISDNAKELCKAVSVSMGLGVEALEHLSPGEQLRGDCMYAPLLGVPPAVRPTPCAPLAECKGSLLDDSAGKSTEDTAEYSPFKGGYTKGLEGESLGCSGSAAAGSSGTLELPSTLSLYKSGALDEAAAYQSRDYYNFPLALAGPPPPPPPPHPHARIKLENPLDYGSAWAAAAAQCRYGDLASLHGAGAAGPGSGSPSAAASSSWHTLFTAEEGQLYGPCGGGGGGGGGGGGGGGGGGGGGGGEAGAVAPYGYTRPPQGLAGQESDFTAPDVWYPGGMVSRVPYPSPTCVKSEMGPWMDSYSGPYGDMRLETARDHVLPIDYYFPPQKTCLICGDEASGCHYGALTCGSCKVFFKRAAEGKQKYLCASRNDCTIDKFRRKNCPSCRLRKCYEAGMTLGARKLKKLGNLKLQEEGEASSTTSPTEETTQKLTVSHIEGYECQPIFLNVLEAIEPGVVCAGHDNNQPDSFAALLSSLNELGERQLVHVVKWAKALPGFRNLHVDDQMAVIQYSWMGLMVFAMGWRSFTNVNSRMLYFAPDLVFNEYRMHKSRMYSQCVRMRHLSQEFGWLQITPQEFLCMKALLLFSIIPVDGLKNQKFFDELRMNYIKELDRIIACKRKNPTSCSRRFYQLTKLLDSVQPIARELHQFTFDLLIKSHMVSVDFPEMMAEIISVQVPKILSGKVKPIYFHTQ

Assay [17] shares this target. Put plainly: qHTS assay for small molecule antagonists of androgen receptor signaling (AID 588516; active = well fitted curve in the direction sought with a large enough effect in the signal ratio, with a control signal flat, not every such curve was filed as active; the % refers to the signal ratio; also: % is scaled to controls: 0 for no effect and ±100 for the full control effect). Put shortly:
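AR-UAS-bla-GripTite HEK 293 cells (2000/well, 5 h at 37 C) received compound titrations, then R1881 at 10 nM final; after 16 h at 37 C, CCF4 dye 2 h RT, beta-lactamase fluorescence read; IC50 from Hill fits.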

Structures are written as SMILES. Where “and” joins values, the source holds several entries; their conditions need not be identical. Equal values may be shown once. Results filed as inconclusive are left out. Calls of active or inactive are those of the source. Unless noted, calls follow the shape of the full dose curve.

Sequence of Vitamin D3 receptor (Homo sapiens) (P11473 whole entry, looked up): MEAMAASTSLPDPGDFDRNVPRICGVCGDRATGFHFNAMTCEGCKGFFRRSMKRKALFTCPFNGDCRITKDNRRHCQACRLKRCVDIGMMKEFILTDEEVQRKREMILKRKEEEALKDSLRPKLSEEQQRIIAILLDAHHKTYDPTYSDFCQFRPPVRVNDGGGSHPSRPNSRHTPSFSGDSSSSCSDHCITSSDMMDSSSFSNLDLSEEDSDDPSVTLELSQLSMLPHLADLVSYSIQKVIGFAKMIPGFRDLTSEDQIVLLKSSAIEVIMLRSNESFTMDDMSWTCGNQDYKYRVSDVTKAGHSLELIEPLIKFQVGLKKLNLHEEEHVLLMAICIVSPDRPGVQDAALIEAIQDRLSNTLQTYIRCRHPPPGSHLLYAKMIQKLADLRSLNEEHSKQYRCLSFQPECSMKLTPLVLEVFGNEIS
Sequence of Thyroid hormone receptor beta (Homo sapiens) (P10828 whole entry, looked up): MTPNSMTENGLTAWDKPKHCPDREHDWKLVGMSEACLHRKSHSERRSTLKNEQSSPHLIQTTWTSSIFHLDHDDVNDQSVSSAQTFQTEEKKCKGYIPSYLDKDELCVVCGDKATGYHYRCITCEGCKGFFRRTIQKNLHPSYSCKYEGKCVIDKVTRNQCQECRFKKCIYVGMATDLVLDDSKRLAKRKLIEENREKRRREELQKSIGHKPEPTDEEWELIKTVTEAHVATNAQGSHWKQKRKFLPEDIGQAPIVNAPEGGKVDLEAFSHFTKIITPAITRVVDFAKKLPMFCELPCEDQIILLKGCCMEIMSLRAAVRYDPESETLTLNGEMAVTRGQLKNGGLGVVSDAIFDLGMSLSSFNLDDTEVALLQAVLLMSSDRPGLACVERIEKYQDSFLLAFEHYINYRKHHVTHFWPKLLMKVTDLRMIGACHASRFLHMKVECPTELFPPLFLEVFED
Sequence of Peroxisome proliferator-activated receptor delta (Homo sapiens) (Q03181 whole entry, looked up): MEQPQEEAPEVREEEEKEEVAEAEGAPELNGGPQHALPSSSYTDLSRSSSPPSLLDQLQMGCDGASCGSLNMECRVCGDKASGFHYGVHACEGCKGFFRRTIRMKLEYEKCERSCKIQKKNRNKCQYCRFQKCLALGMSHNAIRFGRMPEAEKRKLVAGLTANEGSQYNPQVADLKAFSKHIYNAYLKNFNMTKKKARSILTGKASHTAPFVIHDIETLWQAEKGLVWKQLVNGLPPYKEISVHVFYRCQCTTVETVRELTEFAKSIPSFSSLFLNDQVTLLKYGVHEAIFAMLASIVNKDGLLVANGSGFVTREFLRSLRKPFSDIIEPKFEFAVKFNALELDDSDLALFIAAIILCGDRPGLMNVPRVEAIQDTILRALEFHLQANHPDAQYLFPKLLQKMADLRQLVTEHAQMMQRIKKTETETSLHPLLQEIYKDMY

Regarding `Nc1nccs1`, the Potency result in assay [1] is “inactive”. For the same compound, the activation in assay [2] was 10.5% (inactive). Further, the max response in assay [3] was -9.51%; in [8], -14.1%; in assay [11], -5.85%; in [12] it was 4.13% (inactive). For the same compound, the outcome in assay [4], in assay [5], in assay [6], in [7], in [9] and in [10] was inactive.
`COC(=O)c1ccccc1O`: the Potency entry in assay [13] was “inactive”. The max response in assay [3] is -8.84% and 15.6%; in assay [8] it was -1.26% and -12.6%; in assay [11], 1.7% and -5.56%; in assay [12] it was -1.72% (inactive) and -1.77% (inactive). Besides, the compound was called inactive in assay [4], in assay [6], in [7], in assay [9] and in assay [10].
For `ClC(Cl)Cl`, the Potency entry in assay [1] and in assay [15] was “inactive” throughout. Also, the result in assay [14], in [6], in assay [7] and in [9] was inactive. Also, the activation in assay [2] was -4.49% (inactive). In addition, the max response in [8] was -2.31%; in [11], -1.18%; in assay [12] it was 6.91% (inactive).
Regarding `CN(CCO)CC(O)Cn1cnc2c1c(=O)n(C)c(=O)n2C` (stereo not given) (tested in a mixture with another compound), in [1], the Potency result is “inactive”. Also, the compound was classed as inactive in assay [14], in [4], in assay [5], in assay [9] and in assay [10]. Besides, the max response is 15.9% in [3], -8.02% in [8], -4.33% in assay [11] and -3.95% (inactive) in [12].
Consider `CCCCCCCCCCCCCCCCCC(=O)OC[C@@H](O)[C@H]1OC[C@H](O)[C@H]1O`, for which the Potency result in assay [1] and in [15] was “inactive” each time. For the same compound, the figures for the activation in assay [16] and in assay [2] were 14.2% (inactive) and 3.63% (inactive), respectively. Also, the compound was classed as inactive in [17], in assay [14], in assay [4], in [5], in assay [6] and in assay [7]. Further, the call in assay [9] and in [10] was inactive. Also, the max response is 30.1% in assay [3], -15.4% in [8], -3.05% in assay [11] and -7.79% (inactive) in [12].
For `OCc1ccccc1`, the Potency entry in [13] and in assay [15] was “inactive” each time. Moreover, the results for the activation in [16] and in [2] were -14.4% (inactive) and -0.651% (inactive), respectively. Besides, the result in assay [17], in [5], in [7], in assay [9] and in assay [10] was inactive. Moreover, the results for the max response in assay [8], in assay [11] and in assay [12] were -12.3%, -9.58% and -2.03% (inactive), respectively.
For the compound `CC1=CC(=O)NS(=O)(=O)O1`, the Potency entry in [1] and in assay [15] was “inactive” in each case. Besides, the compound was called inactive in assay [14], in [4], in assay [5], in [6], in assay [7] and in [9]. In assay [10], the call was inactive. Besides, in assay [2], the activation is -3.71% (inactive). In addition, the max response was 2.47% and 22.8% in [3]; -7.78% in [8]; -6.4% and -5.89% in assay [11]; -5.24% (inactive) and 0.185% (inactive) in assay [12].
In the case of `C/C=C/C=C/C(=O)O`, the Potency entry in assay [1] was “inactive”. Moreover, the max response was 0.118% in assay [3], -7.77% in assay [8], -4.17% in [11] and 25.3% (inactive) in assay [12]. The result in assay [4], in assay [5], in [6], in [7], in [9] and in assay [10] was inactive.
